High-throughput results (PubChem)
SNCA expr inhib – SNCA gene expression inhibition | HEK-293 SNCA-luciferase knock-in, luminescence, 24 h | Potency, µM (top dose mostly 57.2 µM), usual class: inhibitors | 140,000 tested, 0.17% active; also: nearly all actives have a fitted effect of over 45% in size
KDM5B inh – KDM5B demethylase inhibition | KDM5B demethylase, FDH-coupled NADH fluorescence (FDH is formaldehyde dehydrogenase) | Potency, µM (highest dose often 57.7 µM), usual class: inhibitors | 220,000 tested, 2.6% active | AID 1347165; also: nearly all actives have a fitted effect of over 70% in size
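Here, H3K4me3 peptide (12.5 µM in substrate mix) is demethylated by KDM5BΔAP, 200 nM final, after 10 min compound exposure. Formaldehyde product is coupled through FDH (0.25 U/mL in mix) to NADH fluorescence; 30-min ΔRFU feeds dose-response curves.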
IP6K1 inh – blocks human inositol hexakisphosphate kinase 1; IP6K1 kinase, ADP-Glo luminescence, 2 h; hits give low values; activity change, % (series mostly up to about 58 µM); 140,000 tested, 0.81% active; AID 1645851; in the data active = activity change below about -25%
Target sequence (Q92551 whole entry, looked up): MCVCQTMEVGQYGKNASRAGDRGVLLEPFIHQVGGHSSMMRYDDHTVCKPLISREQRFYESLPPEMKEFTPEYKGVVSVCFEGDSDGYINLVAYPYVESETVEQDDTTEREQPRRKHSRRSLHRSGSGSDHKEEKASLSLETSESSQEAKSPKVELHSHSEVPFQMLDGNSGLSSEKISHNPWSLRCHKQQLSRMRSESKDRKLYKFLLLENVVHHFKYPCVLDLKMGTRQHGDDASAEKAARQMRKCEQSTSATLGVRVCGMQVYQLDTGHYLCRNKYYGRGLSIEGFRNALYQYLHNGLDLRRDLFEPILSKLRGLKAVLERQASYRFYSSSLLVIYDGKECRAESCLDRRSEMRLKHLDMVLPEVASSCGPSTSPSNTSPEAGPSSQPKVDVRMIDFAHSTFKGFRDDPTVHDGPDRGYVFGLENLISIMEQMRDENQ
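ADP-Glo luminescence measures ADP made by human IP6K1 during a 2 h RT reaction with ATP/IP6 (mix at 1.3 mM/130 uM); top library doses 57.5 and 19.1 uM final.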
HEK293 viab – cell viability loss counter-screen; HEK-293-SNCA-luc viability, GF-AFC fluorescence, 24 h; Potency, µM (series often up to 57.1 µM), hits mostly cytotoxic; 150,000 tested, 0.12% active; AID 1671193; also: nearly all actives have a fitted effect of over 30% in size
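HEK-293-SNCA-luc cells (1500/well) plated 24 h, then exposed 24 h to a dilution series; GF-AFC added 30 min at 37C, fluorescence 405/540 nm; normalised to medium-only and DMSO wells, Hill fit.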
A number is an active result; – = inactive; ? = inconclusive; · = no result given; ! = repeats disagree; [ ] = remark or other dose. In the library only some 3% were active in any assay of this set; here they are far more common. Unless noted, calls follow the shape of the dose curve; as a rule, active = well fitted curve in the direction sought with a large enough effect; inconclusive = small, poorly fitted or top-dose-only effect, or another doubt; inactive = no such curve, though single readings can be large; an effect the other way counts as inactive or inconclusive.

SMILES | SNCA expr inhib | KDM5B inh | IP6K1 inh | HEK293 viab
COc1cc2c(cc1OC)C(C[C@H]1CN(S(=O)(=O)c3ccccc3)CC[C@H]1CC(=O)O)=NCC2 | – | 25µM | – | –
Cn1ncc2c(C(=O)NCc3cccnc3)cc(-c3ccc(Cl)nc3)nc21 | – | 45µM | – | –
COc1ccc(C(=O)NCc2nnc3ccc(-c4ccc(C)c(C)c4)nn23)cc1OC | – | – | – | –
COc1cccc(C(=O)Nc2ccc3c(c2)CN(Cc2cccc(OC)c2OC)C(=O)C(C)O3)c1 (stereo unspecified) | – | ? | – | –
O=C(c1nccc2ccccc12)N1CCc2c(nc3cc(-c4ccccc4)[nH]n3c2=O)C1 | – | ? | – | –
Cc1cccc(-n2ncc3c(N4CCCCCC4)ncnc32)c1 | ? | ? | – | –
COc1ccc(C(=O)N[C@@H]2CN(Cc3ccccc3)C[C@H]2CN(C)C)cn1 | ? | · | – | –
COc1cccc(-c2ccc(C(=O)NCCNC(=O)c3cccc(Cl)c3)cc2)c1 | · | · | – | ·
COc1ccc(C(=O)Nc2cc(C3CCCC3)nn2C)cc1 | – | · | – | –
COC(=O)CNC(=O)c1cc(-c2ccc(Cl)cc2Cl)nc2c1cnn2C | – | 79µM | – | –
O=C(C[C@@H]1CCNC[C@@H]1Cc1cc(-c2ccccc2)on1)N1CCc2ccccc2C1 | – | ? | – | –
C=C[C@@]1(C)C=C2C(=O)C(O)=C3[C@](C)(C(=O)O)CC[C@@H]4C[C@]34[C@]2(O)C(=O)C1 | · | · | – | 18.5µM
O=C(Nc1cccc(C(F)(F)F)c1)c1nc2c(o1)CCN(Cc1ccccc1F)CC2 | – | ? | – | –
COc1ccc(OCC2(C)COc3ccc(C(=O)Nc4ccccc4)cc3N2)cc1 (stereo unspecified) | – | 28µM | – | –
COc1ccc(CN(C)Cc2cc(=O)n3[nH]c(-c4cccc(C)c4)cc3n2)cc1 | · | – | · | ·
Cc1ccccc1-n1nc(-c2c(C)nc3scc(CC(=O)NCC(C)C)n3c2=O)cc1C | – | 28.2µM | – | –
CC1CCN(CCc2nc3c([nH]2)CC(C)(C)CNC3=O)CC1 | – | – | – | –
NC(=O)C1CCCc2c1[nH]c1ccc(Cl)cc21 (stereo unspecified) | 8.6µM | · | · | ?
CN1CCN(c2cc(=O)c3ccnc(-c4ccc([S+](C)(=O)[O-])cc4)c3o2)CC1 | – | 31.6µM | – | –
Cc1cccc(-n2nc(-c3c(C)nc4scc(CC(=O)NC5CCCCC5)n4c3=O)cc2C)c1C | ? | 25.1µM | – | ?
Cn1ncc2c(C(=O)NCc3cccc(F)c3)cc(-c3ccccc3F)nc21 | · | · | – | ·
CN(C)CCNC(=O)c1cc(-c2ccccc2F)cc2c1OCCN2Cc1cccnc1 | ? | 35.5µM | – | ?
NC(=O)Cc1c[nH]c2ncc(-c3ccccc3Oc3ccccc3)cc12 | ? | ? | – | –
O=C(NCC(=O)N1CCCCC1)c1ccc(-c2cnc3ccccc3c2)cc1 | – | · | – | –
COc1ccc(CNC(=O)C2CCCN2Cc2ccc(-c3cccc(OC)c3)cc2)cc1 (stereo unspecified) | – | · | – | –
SMILES | SNCA expr inhib | KDM5B inh | IP6K1 inh | HEK293 viab
O=C1CCN(C[C@@H](O)COCc2ccccc2)c2ccsc2CN1Cc1ccccc1 | · | · | – | ·
CCOc1ccccc1NC(=O)c1cc2n(n1)CC(c1ccc(Cl)cc1)OC2 (stereo unspecified) | – | 22.4µM | – | –
CSCCNC(=O)C1CCCN1c1nccc(Nc2ccc(C)cc2)n1 (stereo unspecified) | – | · | – | –[12.5 µM]
COc1ccc(C(C)NC(=O)c2noc(-c3ccc[nH]c3=O)n2)cc1OC (stereo unspecified) | ? | 32µM | – | –
O=C(N[C@H](C1CCNCC1)C1CC(O)C1)c1cccc(=O)[nH]1 (stereo partly specified) | – | 22µM | – | –
CCCCc1ncc(-c2c(-c3ccccc3)ncn2CCC2CCCN2C)[nH]1 (stereo unspecified) | – | 10µM | – | ?
CN1CCN(c2cc(=O)c3ccnc(-c4ccc(F)cc4)c3o2)CC1 | – | 28.2µM | – | –
CN1CCCC2(C1)CN(C)c1ccc(C(=O)Nc3ccccc3)cc12 (stereo unspecified) | – | ? | – | –
CCc1noc(-c2cccn3c(CNC(=O)C4CC4)nnc23)n1 | – | 25.1µM | – | –
Cc1ccc(CC(=O)NC2CCN(c3nnc4cccc(C)n34)CC2)cc1 | – | 31.6µM | – | –
Cc1ccccc1C(=O)NC1CCN(c2nc3ncccc3o2)CC1 | – | 32µM | – | –
COc1ccccc1-c1noc(-c2nnn3c2COC(c2ccc(F)cc2)C3)n1 (stereo unspecified) | – | ? | – | –
CCS(=O)(=O)N1CCC(Nc2cccnc2)C1 (stereo unspecified) | – | 22µM | – | –
COc1ccc(-c2ccnc3nc(Cc4ccc(F)cc4)nn23)cc1 | – | – | – | –
CC1(COc2ccc3[nH]ccc3c2)COc2ccc(C(=O)NC3CC3)cc2N1 (stereo unspecified) | – | 31.6µM | – | –
Cc1noc(C)c1-c1cc2c(cc(C)n2CCN(C)C)c(-c2cccnc2)n1 | – | 32µM | – | –
COc1ccc(OC)c(NC(=O)CSc2c3c(nc4cc(Cl)ccc24)CCCC3)c1 | – | – | – | –
O=C(NC1CCN(c2cc(-c3ccc(F)cc3)[nH]n2)CC1)c1cccc2[nH]ccc12 | – | 32µM | – | –
COc1ccc(F)c(CN2CCCC3(CCN(c4cc(C)nc(N)n4)C3)C2)c1 (stereo unspecified) | – | ? | – | ?
O=C(c1ccc(C(F)(F)F)cc1)N1CCN(C(=O)c2nc3cccnc3n(Cc3ccccc3)c2=O)CC1 | – | · | – | –
O=C(NCc1cccc(Cl)c1)c1cc2n(n1)CC(c1ccc3c(c1)OCO3)OC2 (stereo unspecified) | – | 20µM | – | –
CC(C)COC(=O)N[C@@H]1C[C@@H]2CO[C@H](c3ccccc3)C[C@@H]2C1 | · | · | – | ·
CCOC(=O)[C@@H]1[C@@H](OC)C(=O)N(C)C12CCN(C(=O)OCC(C)C)CC2 | · | · | – | ·
CCn1ccnc1CN(C)c1nccc(-c2ccc(C)nc2C)n1 | – | 22µM | – | –
Cc1ccc(-c2cn3c(n2)sc2cc(C(=O)NCCCN4CCCCC4)ccc23)cc1 | ? | ? | – | 25.1µM
SMILES | SNCA expr inhib | KDM5B inh | IP6K1 inh | HEK293 viab
COc1cccc(-c2nc(-c3nnn4c3COC(c3ccc(Cl)cc3)C4)no2)c1OC (stereo unspecified) | – | 25µM | – | –
Cn1c(=O)c2[nH]c(-c3cccc(O)c3)nc2n(C)c1=O | · | – | · | ·
COc1ccccc1CN1CCc2nc(C(=O)Nc3cccc(C(F)(F)F)c3)oc2CC1 | – | 35µM | – | –
CC12C(=O)OC(=O)C1(C)C1CCC2O1 (stereo unspecified) | 3.5µM | · | · | ?
Oc1cccc(-c2cc3c(cn2)NCCN(Cc2ccccc2)C3)c1 | – | ? | – | –
Cc1cccc(-n2ncc3c(N4CCCC(C)C4)ncnc32)c1 (stereo unspecified) | 4µM | ? | – | –
CN(C)c1cccc(C(=O)NCC2CCN(c3cc(-c4ccc(Cl)cc4)[nH]n3)CC2)c1 | – | 32µM | – | –
O=C(c1ccccc1C(F)(F)F)N1CCc2nc3cc[nH]n3c(=O)c2C1 | – | 32µM | – | –
